Test [1] is described as follows: qHTS assay to identify small molecule antagonists of the sonic hedgehog signaling (Shh) pathway (AID 1259369; calls by dose curve; note: nearly all actives have a fitted effect of over 45% in size; note: potency is the fitted concentration of half-maximal effect). The essentials:
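Read-out is luminescence from a firefly luciferase gene controlled by the Gli1 response element, in 3T3Gli1-Luc cells pre-incubated 4hr then exposed to compounds and conditioned medium for 24hr.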

The target in test [2] is Estrogen receptor beta (Homo sapiens) (UniProt Q92731). Briefly: qHTS assay to identify small molecule agonists of the estrogen receptor beta (ER-beta) signaling pathway (AID 1259377; active = well fitted activation curve with a large enough effect in the signal ratio in the repeat runs, not every such curve was filed as active; the % refers to the signal ratio; note: potency is the fitted concentration of half-maximal effect). An outline of the steps: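 Read-out: beta-lactamase FRET fluorescence. Cell line: ER-beta-UAS-bla HEK293T in 2% charcoal-stripped FBS. Exposure: 16 hr at 37C. Substrate step: 2 h at room temperature.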
Chain of Estrogen receptor beta (Homo sapiens) (Q92731 whole entry, looked up): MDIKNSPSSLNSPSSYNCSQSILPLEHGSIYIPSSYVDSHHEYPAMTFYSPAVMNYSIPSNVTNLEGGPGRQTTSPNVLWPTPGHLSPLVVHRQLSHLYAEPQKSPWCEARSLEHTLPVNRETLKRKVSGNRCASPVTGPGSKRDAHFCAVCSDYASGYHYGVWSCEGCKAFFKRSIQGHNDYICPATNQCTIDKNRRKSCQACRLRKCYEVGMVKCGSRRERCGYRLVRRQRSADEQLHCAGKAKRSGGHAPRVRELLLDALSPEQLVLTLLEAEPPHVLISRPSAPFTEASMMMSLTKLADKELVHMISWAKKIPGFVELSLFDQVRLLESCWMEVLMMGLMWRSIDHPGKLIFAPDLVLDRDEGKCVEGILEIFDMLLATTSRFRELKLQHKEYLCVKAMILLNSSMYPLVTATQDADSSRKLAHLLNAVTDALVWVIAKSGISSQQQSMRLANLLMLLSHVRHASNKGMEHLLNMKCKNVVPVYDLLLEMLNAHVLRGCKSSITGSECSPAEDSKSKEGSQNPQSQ

Test [3] in a line: qHTS assay to identify small molecule agonists of the androgen receptor (AR) signaling pathway in the presence of an antagonist - cell viability counter screen (AID 1259379). Note: nearly all actives have a fitted effect of over 25% in size. Note: potency is the fitted concentration of half-maximal effect. The essentials: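 Each compound was tested at 15 concentrations on MDA-kb2 cells in the presence of 3.0uM nilutamide. Viability was measured by CellTiter-Fluor fluorescence after a 16 hr incubation at 37C in a CO2-free atmosphere.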

Test [4] is described as follows: qHTS assay to identify small molecule agonists of the estrogen receptor beta (ER-beta) signaling pathway - cell viability counter screen (AID 1259380). Note: nearly all actives have a fitted effect of over 30% in size. Note: potency is the fitted concentration of half-maximal effect. An outline of the steps: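 Compounds dissolved in DMSO were pin-transferred onto ER-beta-UAS-bla HEK293T cells that had settled 6 hr, and exposure ran 16 hr at 37C. Following the reporter read, CellTiter-Glo luminescence after 30 min at room temperature indicated cytotoxicity.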

Test [5] has as its target Androgen receptor (Homo sapiens) (UniProt P10275). The experiment in a line: qHTS assay to identify small molecule agonists of the androgen receptor (AR) signaling pathway in the presence of an antagonist (AID 1259381; calls by dose curve; note: nearly all actives have a fitted effect of over 15% in size). An outline of the steps: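 Plated MDA-kb2 cells (3,000/well) were pre-incubated 5hr, given nilutamide (3.0uM final) or buffer, then dosed with compounds in DMSO at 15 concentrations. Luciferase activity was quantified by luminescence after 16hr at 37C.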

Test [6] in a line: qHTS assay to identify small molecule antagonists of the estrogen receptor beta (ER-beta) signaling pathway - cell viability counter screen (AID 1259382).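 Note: HEK293T cells carrying ER-beta-UAS-bla reporter stimulated with estradiol; series mostly up to about 92 µM; nearly all actives have a fitted effect of over 55% in size.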 An outline of the steps:
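CellTiter-Glo ATP luminescence measured after the LiveBLAzer read in the same wells; ER-beta-UAS-bla HEK293T cells, 16 hr compound treatment with 1nM 17-beta-estradiol agonist at 37C, 5% CO2.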

Test [7] is described as follows: qHTS assay to identify small molecule agonists of the estrogen receptor alpha (ER-alpha) signaling pathway in the presence of an antagonist - cell viability counter screen (AID 1259386).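 Note: series mostly up to about 92 µM; cells exposed to compounds for 22 h at 37 °C before the viability read; nearly all actives have a fitted effect of over 30% in size.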 An outline of the steps:
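Using estrogen-depleted VM7Luc4E2 cells, the 15-concentration compound series was applied together with 10.0nM ICI-182,780 and incubated 22hr at 37C/5% CO2. Cell viability was then scored by CellTiter-Fluor.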

Test [8] addresses Progesterone receptor (Homo sapiens) (UniProt P06401). Briefly: qHTS assay to identify small molecule agonists of the progesterone receptor (PR) signaling pathway (AID 1346784; calls by dose curve; note: nearly all actives have a fitted effect of over 30% in size; note: potency is the fitted concentration of half-maximal effect). An outline of the steps:
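Compounds were tested for PR agonism in HEK 293T cells bearing a beta-lactamase gene under UAS control. Treatment lasted 16 hr at 37C; signal came from fluorescence of a FRET substrate.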

Test [9] can be described thus: qHTS assay to identify small molecule antagonists of the progesterone receptor (PR) signaling pathway - cell viability counter screen (AID 1346798). Note: nearly all actives have a fitted effect of over 50% in size. Note: potency is the fitted concentration of half-maximal effect. The essentials: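 Following a 4 hr attachment, PR-UAS-bla HEK293T cells in charcoal-stripped FBS medium were exposed to compounds with R5020 for 16 hr; CellTiter-Glo was added and luminescence read after 30 min at room temperature.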

A short description of test [10]: qHTS assay to identify small molecule agonists of the progesterone receptor (PR) signaling pathway - cell viability counter screen (AID 1346799; calls by dose curve; note: nearly all actives have a fitted effect of over 45% in size). The essentials: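 Here, 3,000 PR-UAS-bla HEK293T cells per well were treated with compounds for 16 hr after a 6 hr preincubation at 37C and 5% CO2; cell viability is the CellTiter-Glo luminescence signal.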
Test [11] in a line: qHTS assay to identify small molecule antagonists of the TGF-beta/Smad signaling pathway - cell viability counter screen (AID 1346824). Note: nearly all actives have a fitted effect of over 50% in size. An outline of the steps:
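Cytotoxicity counter-screen run in the same wells as the beta-lactamase Smad reporter read: CellTiter-Glo luminescence after 30 min at room temperature. HEK 293T SBE-bla cells had 5 hr compound exposure at 37 C with TGF-beta1 (0.25 ng/mL stock).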

Test [12] is described as follows: qHTS assay to identify small molecule agonists of the TGF-beta/Smad signaling pathway - cell viability counter screen (AID 1346829). Note: top concentration of the series differs between compounds; nearly all actives have a fitted effect of over 45% in size. The essentials:
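Luminescence from CellTiter-Glo, read after a 30 min room-temperature incubation, gives cell viability of SBE-bla HEK 293T cells treated 5 hr with compounds at 37 C.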

Test [13] in a line: qHTS assay to identify small molecule agonists of the TGF-beta/Smad signaling pathway (AID 1346859; active = well fitted activation curve with a large enough effect in the signal ratio in the repeat runs, not every such curve was filed as active; the % refers to the signal ratio; note: series mostly up to about 77 µM). An outline of the steps:
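Each well held 4,000 SBE-bla HEK 293T cells incubated overnight before compound addition; 5 hr later the cleavable FRET substrate went on for 2 hr at room temperature, and fluorescence was read at two emissions.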

In test [14] the target is Thyrotropin-releasing hormone receptor (Homo sapiens) (UniProt P34981). Briefly: qHTS assay to identify small molecule antagonists of the thyrotropin-releasing hormone receptor (TRHR) signaling pathway (AID 1346877; active = well fitted inhibition curve with a large enough effect in the repeat runs, not every such curve was filed as active; note: series mostly up to about 51 µM). The essentials: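 Calcium signal in dye-loaded TRHR/HEK293 cells; compounds added 5 min before TRH (1 nM final); fluorescence monitored 3 min at 1 s steps.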
Chain of Thyrotropin-releasing hormone receptor (Homo sapiens) (P34981 whole entry, looked up): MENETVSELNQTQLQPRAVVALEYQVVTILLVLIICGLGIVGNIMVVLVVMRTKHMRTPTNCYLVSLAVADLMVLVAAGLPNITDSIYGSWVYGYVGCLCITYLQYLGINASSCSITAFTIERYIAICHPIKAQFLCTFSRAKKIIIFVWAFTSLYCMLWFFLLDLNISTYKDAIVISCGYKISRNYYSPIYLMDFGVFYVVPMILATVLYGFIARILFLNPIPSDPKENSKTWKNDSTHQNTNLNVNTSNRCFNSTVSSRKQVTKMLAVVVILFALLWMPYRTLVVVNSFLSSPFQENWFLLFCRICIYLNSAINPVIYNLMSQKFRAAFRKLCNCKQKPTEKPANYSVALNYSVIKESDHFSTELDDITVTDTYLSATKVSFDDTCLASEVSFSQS

The nature of test [15]: qHTS assay to identify small molecule agonists or antagonists of the thyroid stimulating hormone receptor (TSHR) signaling pathway - wild type cell line counter screen (AID 1259384; calls by dose curve). The essentials:
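Counter screen in untransfected Hek293: compounds (15-point titration, triplicate) plus phosphodiesterase inhibitor Ro20-1724 added after 18 h plating; 30 min RT. Intracellular cAMP via competitive d2/cryptate immunoassay, 1 h incubation.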

Test [16] has as its target Thyrotropin receptor (Homo sapiens) (UniProt P16473). The experiment in a line: qHTS assay to identify small molecule antagonists of the thyroid stimulating hormone receptor (TSHR) signaling pathway (AID 1259385; calls by dose curve; note: nearly all actives have a fitted effect of over 20% in size). The essentials: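 Antagonist mode: compound-treated TSHR-expressing HEK293 cells were stimulated with 1.5 ng/mL TSH (final) in presence of Ro20-1724 for 30 min at RT. HTRF cAMP detection after 1 h; each compound tested at 15 concentrations, triplicate.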

The target in test [17] is Thyrotropin-releasing hormone receptor (Homo sapiens) (UniProt P34981). The experiment in a line: qHTS assay to identify small molecule agonists of the thyrotropin-releasing hormone receptor (TRHR) signaling pathway (AID 1346891; calls by dose curve; note: series mostly up to about 58 µM). An outline of the steps: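 Screening of agonists relied on calcium signalling in HEK293 cells expressing human TRHR: dye loading 2 h at 37 °C preceded compound addition and a 3-min fluorescence time course.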

Test [18] has as its target Progesterone receptor (Homo sapiens) (UniProt P06401). Briefly: qHTS assay to identify small molecule antagonists of the progesterone receptor (PR) signaling pathway (AID 1346795; active = well fitted inhibition curve with a large enough effect in the signal ratio in the repeat runs, not every such curve was filed as active; the % refers to the signal ratio; note: potency is the fitted concentration of half-maximal effect). An outline of the steps: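 In HEK293T cells bearing the PR-UAS-bla reporter, compound effects on promegestone-driven (1 nM) beta-lactamase expression are assessed after 16 hr using a fluorescent FRET substrate incubated 2 hr at room temperature.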

Test [19] addresses Estrogen receptor (Homo sapiens) (UniProt P03372). Briefly: qHTS assay to identify small molecule agonists of the estrogen receptor alpha (ER-alpha) signaling pathway in the presence of an antagonist (AID 1259383; calls by dose curve; note: top concentration of the series differs between compounds; nearly all actives have a fitted effect of over 15% in size). The essentials:
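Luminescent ERE-luciferase reporter, VM7Luc4E2 cells (endogenous ER-alpha); 10.0nM ICI-182,780 final; 15-point compound titration; 22hr at 37C; ONE-Glo, 30min RT.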

Values without a mark were called inactive. Results filed as inconclusive are left out. The source made the active and inactive calls. Unless noted, calls come from the whole dose curve; as a rule, active = well fitted curve in the direction sought with a large enough effect in the repeat runs; inconclusive = weak or mixed curves; inactive = no such curve, though single readings can be large; an effect the other way counts as inactive or inconclusive.

Chain of Progesterone receptor (Homo sapiens) (P06401 whole entry, looked up): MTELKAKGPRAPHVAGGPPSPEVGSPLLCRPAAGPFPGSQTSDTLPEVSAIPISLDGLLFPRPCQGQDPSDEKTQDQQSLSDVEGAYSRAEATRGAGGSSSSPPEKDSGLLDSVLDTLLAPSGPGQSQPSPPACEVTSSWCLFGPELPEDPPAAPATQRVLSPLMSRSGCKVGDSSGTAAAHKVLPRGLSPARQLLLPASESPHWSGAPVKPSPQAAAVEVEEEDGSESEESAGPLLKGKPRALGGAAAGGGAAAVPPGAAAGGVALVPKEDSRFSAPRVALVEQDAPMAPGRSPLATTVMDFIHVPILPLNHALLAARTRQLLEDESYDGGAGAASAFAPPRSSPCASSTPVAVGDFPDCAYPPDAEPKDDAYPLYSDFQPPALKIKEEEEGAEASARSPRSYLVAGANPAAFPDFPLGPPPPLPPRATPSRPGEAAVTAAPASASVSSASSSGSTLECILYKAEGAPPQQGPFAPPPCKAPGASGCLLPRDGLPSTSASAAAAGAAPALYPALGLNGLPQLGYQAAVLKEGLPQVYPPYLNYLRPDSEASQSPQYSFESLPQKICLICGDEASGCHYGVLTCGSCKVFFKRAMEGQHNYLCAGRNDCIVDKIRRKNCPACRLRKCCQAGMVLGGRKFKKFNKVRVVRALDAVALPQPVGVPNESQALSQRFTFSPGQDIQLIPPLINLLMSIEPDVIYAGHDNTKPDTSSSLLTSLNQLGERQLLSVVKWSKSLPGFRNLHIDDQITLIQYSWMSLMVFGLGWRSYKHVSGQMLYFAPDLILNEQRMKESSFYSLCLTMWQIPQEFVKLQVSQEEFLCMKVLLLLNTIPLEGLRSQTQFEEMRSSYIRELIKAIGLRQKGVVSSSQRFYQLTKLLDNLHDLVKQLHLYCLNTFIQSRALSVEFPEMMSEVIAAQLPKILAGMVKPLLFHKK
Chain of Thyrotropin receptor (Homo sapiens) (P16473 whole entry, looked up): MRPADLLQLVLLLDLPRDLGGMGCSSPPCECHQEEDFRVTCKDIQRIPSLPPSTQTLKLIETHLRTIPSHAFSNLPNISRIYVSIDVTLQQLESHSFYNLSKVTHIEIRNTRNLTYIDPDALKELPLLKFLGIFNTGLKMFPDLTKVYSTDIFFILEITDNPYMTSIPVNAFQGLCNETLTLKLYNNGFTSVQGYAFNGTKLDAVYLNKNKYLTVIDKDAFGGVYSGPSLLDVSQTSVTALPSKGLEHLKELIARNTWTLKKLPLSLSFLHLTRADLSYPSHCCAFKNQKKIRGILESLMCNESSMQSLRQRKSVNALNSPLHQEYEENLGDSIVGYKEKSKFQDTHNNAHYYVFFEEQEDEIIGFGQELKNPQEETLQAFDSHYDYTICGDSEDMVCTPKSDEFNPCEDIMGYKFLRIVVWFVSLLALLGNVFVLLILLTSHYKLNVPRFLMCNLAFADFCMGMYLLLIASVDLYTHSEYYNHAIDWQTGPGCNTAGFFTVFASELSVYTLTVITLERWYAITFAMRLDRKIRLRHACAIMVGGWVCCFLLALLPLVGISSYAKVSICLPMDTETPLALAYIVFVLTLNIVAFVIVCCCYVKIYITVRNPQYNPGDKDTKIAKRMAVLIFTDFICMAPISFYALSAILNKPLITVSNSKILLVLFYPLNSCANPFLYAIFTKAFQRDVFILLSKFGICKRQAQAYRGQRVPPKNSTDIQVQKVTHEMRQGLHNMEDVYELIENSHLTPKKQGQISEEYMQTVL
Chain of Estrogen receptor (Homo sapiens) (P03372 whole entry, looked up): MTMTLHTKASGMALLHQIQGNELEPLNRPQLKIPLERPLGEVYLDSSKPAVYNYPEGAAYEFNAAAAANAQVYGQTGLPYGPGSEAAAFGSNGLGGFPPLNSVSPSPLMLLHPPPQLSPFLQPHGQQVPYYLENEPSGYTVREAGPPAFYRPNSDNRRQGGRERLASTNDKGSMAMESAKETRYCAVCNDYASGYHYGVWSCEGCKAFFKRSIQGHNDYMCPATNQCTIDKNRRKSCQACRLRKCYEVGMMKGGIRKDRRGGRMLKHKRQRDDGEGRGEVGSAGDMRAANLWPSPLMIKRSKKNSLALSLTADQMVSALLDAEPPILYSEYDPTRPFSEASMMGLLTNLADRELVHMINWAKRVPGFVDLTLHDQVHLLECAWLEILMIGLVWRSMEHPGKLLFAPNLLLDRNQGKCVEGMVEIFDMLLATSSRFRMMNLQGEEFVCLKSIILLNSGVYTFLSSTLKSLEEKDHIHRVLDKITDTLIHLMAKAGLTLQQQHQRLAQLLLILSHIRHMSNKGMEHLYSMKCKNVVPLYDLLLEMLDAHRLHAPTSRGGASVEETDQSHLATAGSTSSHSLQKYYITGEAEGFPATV
Chain of Androgen receptor (Homo sapiens) (P10275 whole entry, looked up): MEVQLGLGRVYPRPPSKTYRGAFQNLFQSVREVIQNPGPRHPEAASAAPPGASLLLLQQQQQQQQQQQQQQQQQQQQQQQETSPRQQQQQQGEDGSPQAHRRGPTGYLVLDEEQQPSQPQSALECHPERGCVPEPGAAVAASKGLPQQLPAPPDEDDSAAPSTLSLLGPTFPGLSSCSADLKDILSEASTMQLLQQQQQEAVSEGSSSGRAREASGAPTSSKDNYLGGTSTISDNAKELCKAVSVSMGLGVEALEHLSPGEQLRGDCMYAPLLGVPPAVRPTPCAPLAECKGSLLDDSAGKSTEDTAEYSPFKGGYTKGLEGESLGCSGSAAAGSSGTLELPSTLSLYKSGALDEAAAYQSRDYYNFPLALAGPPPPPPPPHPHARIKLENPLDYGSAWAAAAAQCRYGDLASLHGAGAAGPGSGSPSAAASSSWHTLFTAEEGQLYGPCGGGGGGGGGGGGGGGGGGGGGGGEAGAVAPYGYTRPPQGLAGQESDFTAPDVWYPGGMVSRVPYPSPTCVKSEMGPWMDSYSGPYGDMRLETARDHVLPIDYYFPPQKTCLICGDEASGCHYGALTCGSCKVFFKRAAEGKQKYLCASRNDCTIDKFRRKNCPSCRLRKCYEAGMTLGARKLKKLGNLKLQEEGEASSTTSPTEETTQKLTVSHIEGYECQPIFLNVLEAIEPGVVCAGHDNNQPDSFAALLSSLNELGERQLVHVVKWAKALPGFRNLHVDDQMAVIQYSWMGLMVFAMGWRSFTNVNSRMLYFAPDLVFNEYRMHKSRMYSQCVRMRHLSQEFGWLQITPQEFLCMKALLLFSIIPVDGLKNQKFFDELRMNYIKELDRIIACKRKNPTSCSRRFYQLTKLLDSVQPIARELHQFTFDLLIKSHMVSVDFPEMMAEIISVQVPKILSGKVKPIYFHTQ

`C=COCCCl`: the Potency entry in [1], in [2], in test [3], in test [4], in [5] and in test [6] was “inactive” throughout. Besides, the Potency entry in [7], in test [8], in test [9], in test [10], in test [11] and in test [12] was “inactive” throughout. Also, the Potency entry in [14] is “inactive”. In addition, the call in [13] was inactive.
As for `CC1(C)[C@H](C(=O)O[C@H](C#N)c2cccc(Oc3ccccc3)c2)[C@@H]1/C=C(\Cl)C(F)(F)F`, the Potency result in test [1], in test [2], in [3], in test [4], in test [6] and in test [16] was “inactive” in each case. Moreover, the Potency entry in [7], in test [8], in test [9], in [10], in test [11] and in test [12] was “inactive” each time. Also, the Potency entry in test [14] and in test [17] was “inactive” throughout. Besides, the call in test [15] and in [13] was inactive.
On to `Clc1ccc(C(Cl)(Cl)Cl)c(Cl)c1`, for which the Potency entry in test [1], in test [2], in [3], in [7], in test [18] and in test [11] was “inactive” in each case. Also, the Potency entry in test [12], in test [14] and in test [17] was “inactive” in each case. For the same compound, the result in [15] and in [13] was inactive. Besides, the Potency in test [9] was 48.9 µM (active).
Turning to `CC(C)Oc1cccc(NC(=O)c2ccccc2C(F)(F)F)c1`, the Potency in [1] was 2.17 µM (active); in test [4] it was 17.2 µM (active); in test [8] it was 1.22 µM (active). The Potency entry in [2], in test [3], in test [19], in [7], in test [12] and in [14] was “inactive” each time. The Potency entry in test [17] was “inactive”. In addition, in test [15], the result was inactive.
Turning to `CC(C)(C)c1cc([N+](=O)[O-])cc(C(C)(C)C)c1O`, the Potency was 3.06 µM (active) in [1], 8.63 µM (active) in [3] and 30.6 µM (active) in test [18]. For the same compound, the Potency result in [2], in test [6], in [16], in [8], in test [12] and in test [14] was “inactive” throughout. Further, in test [17], the Potency result was “inactive”. Also, in [15], the call was inactive.
As for `COC[C@H](C)N(C(=O)CCl)c1c(C)csc1C`, the Potency result in test [1], in test [2], in test [3], in test [4], in test [6] and in [7] was “inactive” each time. The Potency result in test [8], in test [18], in test [9], in test [10], in test [11] and in [12] was “inactive” each time. The Potency entry in test [14] and in test [17] was “inactive” in each case. The compound was called inactive in test [13].
For the compound `CCc1ccccc1C`, the Potency entry in [1], in test [2], in test [3], in [4], in test [5] and in [6] was “inactive” throughout. Also, the Potency entry in [19], in [16], in [7], in [8], in test [18] and in [11] was “inactive” throughout. Also, the Potency entry in test [12] is “inactive”. Also, the compound was called inactive in [13].
In the case of `C[C@]12CC[C@@H]3c4ccc(OC(=O)N(CCCl)CCCl)cc4CC[C@H]3[C@@H]1CC[C@@H]2O`, the Potency entry in test [1], in test [3], in test [4], in [16], in test [7] and in test [8] was “inactive” throughout. Further, the Potency entry in test [9], in test [11], in test [12], in test [14] and in [17] was “inactive” in each case. Also, in test [2], the Potency is 0.266 µM (active). In addition, the call in test [15] and in test [13] was inactive.

These data come from PubChem BioAssay (Tox21).
